# In the library only some 4.1% were active in any assay of this set; here they are far more common.
# hcDAF12 agonist: H. contortus DAF-12 activation, primary screen; HEK293 hcDAF-12 lit1-tk-luc reporter, luminescence; 0% DMSO, 100% Δ7-dafachronic acid; activation, % at 6.8 µM; 370,000 tested, 1.4% active; AID 652067;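 active = activation above the mean of all tested compounds plus 3 SD, cut at about 5.5% in these data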
# DAX1 inh-1: inhibitors of human orphan nuclear receptor DAX1 (NR0B1) | AID 504766 | inhibition, % at 6.75 µM | HEK293 Gal4-DAX1 luciferase reporter, luminescence | 340,000 tested, 0.99% active;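 active = inhibition above the mean over all tested compounds plus 3 SD, cut at about 4.2% in these data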;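 note: inhibition shows as a rise in luminescence from relieved DAX1 repression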
# DAX1 inh-2: blocks DAX1 repression of SF-1 activated StAR promoter; HEK293T StAR-luciferase reporter, SF-1/DAX-1 repression relief; inhibition, % at 6.8 µM; 370,000 tested, 1.1% active; AID 652010;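 active = inhibition above the mean over all tested compounds plus 3 SD, cut at about 3.6% in these data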;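 note: higher inhibition means more luminescence from relief of DAX-1 repression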
# PolyA inh: yeast polyadenylation inhibition. S. cerevisiae SKY197-pL101 polyadenylation reporter, beta-gal luminescence; efflux-impaired pdr1/pdr3 knockout yeast; score 100 = 6 SD above DMSO. activity score, % at 12 µM. 300,000 tested, 0.02% active. AID 1875;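 active = lowest replicate activity score at least 50, where 100 means six control SD above control mean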;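 note: yeast exposed to compound for 9 h at 30 °C; higher score means more reporter readthrough which indicates perturbed polyadenylation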
# ssDAF-12 act: S. stercoralis DAF-12 activation, primary screen; activation, % at 6.8 µM; 370,000 tested, 1% active; HEK293 ssDAF-12/GRIP1 lit1-tk-luc reporter, luminescence; % of 3 µM dafachronic acid response;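 active = activation above the mean over all tested compounds plus 3 SD, cut at about 0.9% in these data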
# hgDAF12 agonist: hgDAF-12 agonism, primary luciferase screen | HEK293 GAL4-hgDAF12 UAS-luciferase reporter, agonist luminescence; normalized to butyrate control | activation, % at 6.8 µM | 370,000 tested, 1.8% active;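 active = activation above a cutoff set at the mean of all screened compounds plus 3 SD, cut at about 10% in these data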
# LXRb hcDAF ctr: counter-screen for hcDAF-12 agonists: agonists of human LXR-beta; shares compounds with hcDAF12 agonist; HEK293 Gal4-LXR tk-luc reporter, luminescence, 24 h; normalized: DMSO 0%, positive control 100%; activation, % at 6.8 µM; 3,400 tested, under 10 active; AID 743027;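 active = mean percent activation of the reporter above a cutoff set as the average over tested compounds plus their standard deviation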
# Target sequence (P55055 whole entry, looked up, the tested form may be a part): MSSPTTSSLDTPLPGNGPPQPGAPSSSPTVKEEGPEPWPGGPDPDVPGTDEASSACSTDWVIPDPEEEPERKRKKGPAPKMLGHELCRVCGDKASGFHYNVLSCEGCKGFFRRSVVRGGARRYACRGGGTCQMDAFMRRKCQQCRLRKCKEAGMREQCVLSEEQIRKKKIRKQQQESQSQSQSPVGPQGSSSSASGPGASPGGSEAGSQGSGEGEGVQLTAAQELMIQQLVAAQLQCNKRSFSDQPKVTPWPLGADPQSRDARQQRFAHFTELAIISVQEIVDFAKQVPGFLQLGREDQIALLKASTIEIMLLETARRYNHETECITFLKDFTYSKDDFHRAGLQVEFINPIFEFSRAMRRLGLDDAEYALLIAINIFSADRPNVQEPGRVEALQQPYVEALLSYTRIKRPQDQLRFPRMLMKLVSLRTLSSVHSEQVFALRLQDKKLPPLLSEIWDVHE
# hcDAF12 conf: hcDAF-12 agonism, confirmation assay; shares compounds with hcDAF12 agonist; HEK293 hcDAF-12 lit1-tk-luc reporter, luminescence; % of Δ7-dafachronic acid response; activation, % at 6.8 µM; 3,400 tested, 61% active; AID 743032;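 active = mean activation across triplicate tests above the threshold derived from the earlier primary screen, cut at about 5.5% in these data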
# hgDAF12 conf: confirmation of H. glycines DAF-12 agonists; shares compounds with hgDAF12 agonist; HEK293 GAL4-hgDAF12 luciferase reporter, agonist mode; percent of butyrate response; activation, % at 6.8 µM; 3,300 tested, 80% active;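 active = mean activation over triplicate wells above the hit cutoff derived from the earlier primary screen, cut at about 11% in these data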
# LXRb DAF12 ctr: activates human LXR-beta, counter-screen for DAF-12 agonists | shares compounds with hgDAF12 agonist | HEK293 Gal4-LXR luciferase reporter, 24 h | activation, % at 6.8 µM | 3,300 tested, under 10 active;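 active = mean activation of the triplicate above a set limit carried over from the primary screen, none filed active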
# Numbers stand for hits; 0 = inactive; ? = inconclusive; - = no result given.
SMILES,hcDAF12 agonist,DAX1 inh-1,DAX1 inh-2,PolyA inh,ssDAF-12 act,hgDAF12 agonist,LXRb hcDAF ctr,hcDAF12 conf,hgDAF12 conf,LXRb DAF12 ctr
c1ccc2c(c1)cnc1ccccc12,0,0,0,0,0,0,-,-,-,-
CCC(NC(=O)c1cc(COc2ccc(OC)cc2Cl)on1)c1ccncc1 (centres undefined),0,0,0,0,0,0,-,-,-,-
COc1ccccc1CCNC(=O)c1ccccc1SCC(=O)N1CCCC1,0,0,0,-,0,0,-,-,-,-
COc1ccc(CN2C(=O)[C@]3(NCCc4c3[nH]c3ccc(OC)cc43)c3cc(Br)ccc32)cc1,0,-,0,-,0,0,-,-,-,-
Cc1ccc(CNc2ccc3c(c2)nc(C)n3C)cc1,16.0,0,0,0,1.3,15.7,0,6.4,17.2,0
Cn1c(=N)n(CC(=O)O)c2ccccc21,0,0,0,0,0,0,-,-,-,-
Nn1c(SCC(=O)Nc2cc(C(F)(F)F)ccc2Cl)nnc1-c1n[nH]c2c1CCC2,0,-,0,-,0,0,-,-,-,-
CCOc1cc(C2NN=C(c3ccccc3)S2)ccc1OCc1ccccc1Cl (centres undefined),8.7,5.9,0,0,1.4,16,0,9.2,16,0
Cc1scc(C(=O)N/N=C/c2ccc(Cl)s2)c1C,8.2,6.2,0,0,0,14,0,0,15,0
Nc1sc(-c2ccccc2)cc1C(=O)N1CCN(c2ccccc2)CC1,0,-,0,-,0,0,-,-,-,-
Cc1nc(-c2ccccc2)cs1,0,0,0,0,0,0,-,-,-,-
Cc1ccc(-c2nc3ccccc3[nH]2)s1,7.9,0,3.8,0,1.9,19.6,0,8.2,19.3,0
Clc1cccc(-c2nnc(-c3ccccc3)o2)c1,14,0,0,0,1.9,16,0,11,23,0
CCOC(=O)c1c(C)oc2c1cc(O)c1ccccc12,13,0,0,0,3.1,17,0,13,20,0
Cc1cc(NC(=O)c2cc3cccc([N+](=O)[O-])c3[nH]2)ccc1F,7.7,9.7,0,0,0,14.2,0,7.1,13.4,0
CC1=NN(c2ccccc2)C(=O)C1N=Nc1cccc(O)c1 (centres undefined),17.9,0,0,0,1.6,14.2,0,12.8,19.0,0
COc1cc(O)c(C(CC(=O)N2CCCCC2)c2ccc3c(c2)OCO3)c(OC)c1 (centres undefined),0,0,0,?,0,0,-,-,-,-
COc1ccc(S[C@]2(C(=O)N3CCCC3)CC(=O)N[C@@H]2c2ccc(OC)cc2)cc1,0,-,0,-,0,0,-,-,-,-
COc1ccc2cc(C(=O)N3CCc4ccccc43)[nH]c2c1,14.4,0,0,0,1.6,19.1,0,12.5,23.9,0
O=C1c2ccccc2C(c2nnnn2Cc2ccccc2)N1CCc1c[nH]c2ccccc12 (centres undefined),0,-,0,-,0,0,-,-,-,-
COc1ccc(C(=O)Nc2nc3cc(OC)c(OC)cc3c(=O)[nH]2)cc1,0,0,0,-,0,0,-,-,-,-
Cc1c(-c2nc(N)nc(Nc3ccccc3F)n2)oc2ccccc12,7.5,0,3.7,-,0.9,14.4,0,7.3,17.9,0
CSc1ccccc1OCc1cc(C(=O)N[C@H]2CCCCNC2=O)no1,7.2,0,4.4,0,0,19,0,0,0,0
COc1cccc(NC(=O)c2ccc3c(c2)OCCO3)c1,11,0,0,0,0,14,0,6.9,16,0
CNc1c(C(=O)O)ccc2c1C(=O)c1ccccc1C2=O,0,0,0,0,0,0,-,-,-,-
SMILES,hcDAF12 agonist,DAX1 inh-1,DAX1 inh-2,PolyA inh,ssDAF-12 act,hgDAF12 agonist,LXRb hcDAF ctr,hcDAF12 conf,hgDAF12 conf,LXRb DAF12 ctr
Clc1ccc(-c2cc(-c3ccccc3)on2)cc1,0,0,0,-,0,0,-,-,-,-
CN(C)c1ccc(/C=C/c2ccncc2)cc1,0,0,0,-,0,0,-,-,-,-
CN1CCN(c2ccccc2NC(=O)c2cc3ccccc3o2)CC1,0,0,0,0,0,0,-,-,-,-
C/C(=N\NC(=O)c1cccc2ccccc12)c1cccs1,0,0,0,0,0,0,-,-,-,-
COc1ccc(OC)c(S(=O)(=O)N2CCCCC2C(=O)N2CCCN(C)CC2)c1 (centres undefined),0,-,0,-,0,0,-,-,-,-
O=C(Nc1ccc2c(c1)OCO2)c1cc(-c2ccccc2Cl)on1,0,0,0,0,0,0,-,-,-,-
Cc1ccc(C(=O)Nc2ccc3ccccc3n2)cc1,8.2,0,0,0,2.7,15.2,0,8.4,21.1,0
O=C(NC(=S)Nc1ccccc1[N+](=O)[O-])c1ccccc1Cl,0,0,0,0,0,0,-,-,-,-
Cn1c(NC(=O)c2ccc(F)cc2)nc2ccccc21,14,0,0,0,1.9,19,0,15,21,0
Cc1ccc(NC(=O)c2cccc3cccnc23)cc1,8.8,0,0,0,2.7,17,0,10,19,0
O=C(Nc1ccc2ccccc2n1)c1ccccc1,13.2,0,0,0,1.1,19.7,0,12.2,20.8,0
COc1ccc2nc(SCC(C)=O)c(C#N)cc2c1,11.7,5.9,3.9,0,2.5,18.9,0,10.9,24.7,0
O=C(Nc1ccc2ccccc2c1)c1ccc(Cl)cc1,6.8,0,3.8,0,1.7,16.1,0,9.4,22.1,0
COc1ccc(-c2nn3c(-c4n[nH]c5c4CCC5)nnc3s2)cc1,0,-,0,-,0,0,-,-,-,-
Cc1cc(/C(N)=N/OC(=O)c2ccccc2Cl)no1,13,-,0,0,1.2,14,0,9.6,17,0
O=C(C1CCCN(S(=O)(=O)c2ccc(F)cc2)C1)N1CCOCC1 (centres undefined),0,0,0,-,0,0,-,-,-,-
Cc1ccc(-c2nc(-c3ccncc3)no2)c(Cl)c1,7.6,0,0,0,1.5,16,0,8.5,16,0
Cc1ccc2cc(NC(=O)c3cccc(F)c3)ccc2n1,8.2,0,0,0,0,14.6,0,0,19.8,0
O=C(Nc1ccc2ccccc2c1)c1cccc(F)c1,8.9,0,0,0,0,13.8,0,7.3,16.3,0
CC(=O)C1=C(C)N(Cc2ccc(F)cc2)C(=S)NC1c1ccc(Br)cc1 (centres undefined),0,-,0,-,0,0,-,-,-,-
